High-throughput results from PubChem BioAssay.
This is a sample that favours compounds with a hit; in the whole collection about 7.5% have one here.
KinaseGlo FLuc = blocks Kinase-Glo luciferase, a counter-screen artifact | 200,000 compounds, 0.28% hits | AID 1379 | Q27757 | Kinase-Glo luciferase, ATP luminescence, 8 min | Potency, µM (top dose mostly 38.3 µM), hits mostly inhibitors; note: nearly all actives have a fitted effect of over 60% in size
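Compound is pinned into ATP-containing buffer (10 uM ATP, imidazole pH 7.2, 7 mM MgCl2). Kinase-Glo luciferase reagent is then added. Light output is recorded following an 8-min room-temperature incubation.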
Rab9 prom act = activates the Rab9 promoter. AID 485297. Huh7 Rab9 promoter-luciferase reporter, luminescence, 24 h. 320,000 compounds, 2.8% hits. Potency, µM (doses to about 9.22 µM), usual class: activators; note: nearly all actives have a fitted effect of over 60% in size
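Huh7 cells stably carrying Rab9 promoter–luciferase reporter, plated 1500 cells/well, compound added after 2 h and incubated 24 h at 37 °C; luciferase luminescence then read after 10 min with detection reagent.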
FLuc modulator = inhibits or activates purified firefly luciferase, miR-21 counter-screen; purified FLuc, Km substrates, luminescence inhibition; 360,000 compounds, 6.9% hits; Potency, µM (highest dose often 57.5 µM), actives largely listed as inhibitors; AID 588342; P08659; note: nearly all actives have a fitted effect of over 55% in size
Target sequence (P08659 whole entry, looked up): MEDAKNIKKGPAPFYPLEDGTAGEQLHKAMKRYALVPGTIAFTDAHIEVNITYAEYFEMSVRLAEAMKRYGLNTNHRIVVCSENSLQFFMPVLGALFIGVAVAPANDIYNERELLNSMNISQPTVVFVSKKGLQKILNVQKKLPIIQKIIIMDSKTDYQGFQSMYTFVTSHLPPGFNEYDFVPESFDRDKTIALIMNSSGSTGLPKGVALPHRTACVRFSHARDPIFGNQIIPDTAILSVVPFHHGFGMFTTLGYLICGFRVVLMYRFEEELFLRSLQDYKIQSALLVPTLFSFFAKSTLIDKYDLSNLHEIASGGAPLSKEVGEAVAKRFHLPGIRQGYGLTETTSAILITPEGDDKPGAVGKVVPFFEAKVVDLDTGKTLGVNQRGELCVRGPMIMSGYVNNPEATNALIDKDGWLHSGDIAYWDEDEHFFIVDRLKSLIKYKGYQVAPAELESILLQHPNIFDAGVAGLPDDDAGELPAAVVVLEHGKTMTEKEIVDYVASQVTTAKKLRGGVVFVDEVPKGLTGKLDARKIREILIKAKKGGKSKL
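Purified P. pyralis luciferase, 10 nM final, with Km-level 10 uM D-luciferin and 10 uM ATP in 50 mM Tris acetate pH 7.5, 10 mM Mg acetate, 0.01% Tween-20, 0.05% BSA; 6-point qHTS titration about 60 µM downward; luminescence read.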
SMN2 splice enh = enhancers of SMN2 splice variant expression. HEK293 SMN2-luciferase splicing reporter, luminescence, 30-36 h. Potency, µM (top dose mostly 46.1 µM), usual class: activators. 210,000 compounds, 2.8% hits. AID 1458; note: nearly all actives have a fitted effect of over 55% in size
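HEK293 cells carry an SMN2 minigene-luciferase reporter in which exon 7 inclusion puts luciferase in frame. Cells were seeded at 2000 cells/well, attached for 10-12 hours, then exposed to compounds for 30-36 hours at 37C before ONE-Glo luminescence.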
ELG1 genotoxic = inducers of genotoxicity in HEK293T ELG1-luciferase cells | 330,000 compounds, 1.3% hits | AID 504466 | Potency, µM (series often up to 46 µM), most hits filed as activators | HEK293T ELG1-luciferase reporter, luminescence, 16 h; note: nearly all actives have a fitted effect of over 60% in size
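16 hr compound incubation (37 °C, 5% CO2) of HEK293T cells carrying luciferase-tagged ELG1; luciferase then measured by ONE-Glo luminescence after 30 min at RT.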
NPC1 prom act = activators of NPC1 promoter. 320,000 compounds, 2.4% hits. AID 485313. Potency, µM (top dose mostly 9.22 µM), hits mostly activators. Huh7 NPC1 promoter luciferase reporter, 24 h; note: nearly all actives have a fitted effect of over 60% in size
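Luciferase expression driven by the NPC1 promoter was measured in stably transfected Huh7 cells after a 24 h compound incubation, using a luciferase reagent and a luminescence read.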
Hits are given with their value; . = inactive; ? = inconclusive; / = no result given; [ ] = another dose, or the depositor's remark. Calls come from the whole dose curve; as a rule, active = well fitted curve in the direction sought with a large enough effect; inconclusive = small, poorly fitted or top-dose-only effect, or another doubt; inactive = no such curve, though single readings can be large; an effect the other way counts as inactive or inconclusive.

SMILES	KinaseGlo FLuc	Rab9 prom act	FLuc modulator	SMN2 splice enh	ELG1 genotoxic	NPC1 prom act
Cc1cc(Cl)ccc1NC(=O)CCn1nc(C)c2c(C)n(-c3ccccc3)nc2c1=O	/	/	.	/	/	/
Cn1cnnc1SCC(=O)Nc1ccc2nc(SCc3ccccc3F)sc2c1	.	1.6µM	6.7µM	?	?	2.8µM
CC(C)CNC(=O)c1ccc(NC(=O)c2cccs2)cc1	.	.	?	.	.	.
Cc1c(N=Cc2ccco2)c(=O)n(-c2ccccc2)n1C	.	.	.	.	.	.
O=C(c1ccc(CS(=O)Cc2cccc(Cl)c2)o1)N1CCN(C2CCCCC2)CC1 (configuration not stated)	/	.	.	/	.	.
COc1ccc(-c2cc(-c3nnc(-c4ccncc4)o3)c3ccccc3n2)cc1	.	.	2.69µM	.[1.84 µM]	.	.
CC(c1ccco1)N(C(=O)COc1ccc(Cl)cc1)c1ccccn1 (configuration not stated)	.	.	21µM	?	8.9µM	.
COc1ccc(/C=C2\SC(=S)N(CCC(=O)Nc3ccc(C(=O)O)cc3)C2=O)cc1	/	.	3.01µM	/	?	.
Cc1ccc(SCc2cn3c(C)csc3n2)cc1	.	0.631µM	2.13µM	8.91µM	1.64µM	0.631µM
O=C(Nc1ccc(Cl)c(Cl)c1)N1CCC(c2ccccc2)C1 (configuration not stated)	/	/	1.69µM	/	/	/
Cc1ccc2c(COC(=O)c3ccccc3OC(F)F)cc(=O)oc2c1	/	.	4.8µM	/	?	.
C=CCc1cc(/C=C/c2nc(O)c([N+](=O)[O-])c(=O)[nH]2)cc(OC)c1O	.	.	17µM	.	.	.
COc1cccc2cc(-c3ccnc(=S)[nH]3)oc12	.	.	.	11.2µM	.	.
CC(=O)Nc1ccc(NC(=O)c2ccc3c(c2)CCN3S(=O)(=O)c2ccc(C)cc2)cc1	/	/	.	.	/	/
O=C(CSc1nnc(NC(=O)c2ccco2)s1)Nc1ccccc1F	.	.	15.1µM	.	.	.
CC1CCCCN1S(=O)(=O)c1ccc(C(=O)Nc2sccc2C(N)=O)cc1 (configuration not stated)	.	?	21µM	20µM	?	?
Cc1cc(=O)n2[nH]c(-c3ccccc3)cc2n1	.	/	?	.	/	/
Cc1nc2ccc(NC(=O)c3ccc(Cl)c(NC(=O)c4cccs4)c3)cc2s1	.	.	13µM	.	.	.
Cc1ccc(CCNC(=O)c2ccc(NC3=NC4CS(=O)(=O)CC4S3)cc2)cc1 (configuration not stated)	/	.	.	/	.	.
CCOC(=O)N1CCC(NC(=O)c2cc(-c3ccc(OC)cc3)nc3ccccc23)CC1	/	.	4.8µM	/	.	.
Cc1cccc(NC(=O)CN2CCN(C(=O)c3ccc(-c4nc5ccccc5s4)o3)CC2)c1C	/	.	23.9µM	/	.	.
CCOC(=O)Nc1cc(C(=O)OC)ccc1C	.	.	.	.	.	.
Cc1ccc2oc(=O)c3cc(C(=O)NCCCN4C(C)CCCC4C)sc3c2c1 (configuration not stated)	/	.	.	/	.	.
CCN1CCCC1CNC(=O)c1cc(NC(C)=O)c(N(C)C)cc1OC (configuration not stated)	.	.	.	.	.	.
COc1ccccc1NC(=O)COC(=O)C12CC3CC(CC(Br)(C3)C1)C2	/	/	/	/	.	/
SMILES	KinaseGlo FLuc	Rab9 prom act	FLuc modulator	SMN2 splice enh	ELG1 genotoxic	NPC1 prom act
COc1ccc(C(=O)O/N=C(\N)c2ccccn2)c(OC)c1	/	0.5µM	2.7µM	/	1.5µM	0.5µM
Cc1cccc(Oc2ccc(Cl)cc2N)c1	.	.	17µM	.	.	.
CCCCc1nnc(NC(=O)C2=COCCO2)s1	/	4.47µM	16.9µM	/	14.6µM	2.51µM
CCN(/C=N/c1sc2c(c1C#N)CCCCC2)CC	.	3.2µM	4.8µM	11µM	?	2.5µM
Cc1csc(NC(=O)CCn2c(=O)sc3ccccc32)n1	.	.	?	.	.	.
Cc1ccccc1N/N=C/c1c(C)nc2ccccn12	/	.	12µM	/	.	.
CCOc1ccccc1NC(=O)Nc1cccc(C(C)=O)c1	.	.	24µM	.	.	.
CCOc1ccc(CCNC(=O)COC(=O)COc2ccc(C#N)cc2)cc1OCC	/	.	.	/	.	.
O=C(Nc1nnc(S(=O)(=O)N2CCCC2)s1)c1cccc([N+](=O)[O-])c1	/	.	15.1µM	/	.	.
CCOCCOC(=O)COc1ccc2c(-c3ccccc3)cc(=O)oc2c1	.	.	?	.	.	.
COc1cc(C2C(=O)N(C3CCCCCC3)CC(=O)N2CCc2ccccc2)ccc1OC(C)C (configuration not stated)	/	/	.	/	/	/
